Assay results: ChEMBL document CHEMBL1961873, “Compounds: GSK PKIS; Assays: Nanosyn kinase panel” (2012)

Experiments:
[1] = target: T1, Tyrosine-protein kinase receptor TYRO3 (Homo sapiens) (UniProt Q06418); settings: at 1 µM
T1 sequence (whole entry): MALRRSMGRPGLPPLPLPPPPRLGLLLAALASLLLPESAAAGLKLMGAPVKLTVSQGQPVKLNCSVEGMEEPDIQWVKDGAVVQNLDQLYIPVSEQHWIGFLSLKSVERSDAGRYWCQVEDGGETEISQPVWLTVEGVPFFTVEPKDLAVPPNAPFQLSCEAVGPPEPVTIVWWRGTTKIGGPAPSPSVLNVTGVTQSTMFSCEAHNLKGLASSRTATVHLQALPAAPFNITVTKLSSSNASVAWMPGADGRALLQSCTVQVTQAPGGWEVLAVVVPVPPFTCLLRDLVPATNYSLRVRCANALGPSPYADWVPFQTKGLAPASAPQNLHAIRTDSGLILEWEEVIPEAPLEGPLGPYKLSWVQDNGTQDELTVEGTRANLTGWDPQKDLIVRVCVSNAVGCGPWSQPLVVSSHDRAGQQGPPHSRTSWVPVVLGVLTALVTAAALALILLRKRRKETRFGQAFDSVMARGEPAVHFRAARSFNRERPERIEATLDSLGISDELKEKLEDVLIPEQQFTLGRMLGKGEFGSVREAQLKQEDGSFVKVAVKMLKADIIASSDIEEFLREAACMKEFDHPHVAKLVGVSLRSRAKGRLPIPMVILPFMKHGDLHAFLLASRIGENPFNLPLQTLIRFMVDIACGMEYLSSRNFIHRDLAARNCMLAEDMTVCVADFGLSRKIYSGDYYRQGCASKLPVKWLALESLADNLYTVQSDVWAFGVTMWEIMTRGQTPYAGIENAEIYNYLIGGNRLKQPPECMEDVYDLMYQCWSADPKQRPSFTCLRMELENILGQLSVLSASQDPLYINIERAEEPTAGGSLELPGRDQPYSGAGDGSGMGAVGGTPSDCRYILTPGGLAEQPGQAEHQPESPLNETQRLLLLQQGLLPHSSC

[2] = target: Tyrosine-protein kinase Yes (Homo sapiens) (UniProt P07947); settings: at 0.1 µM
[3] = target: Tyrosine-protein kinase Yes (Homo sapiens) (UniProt P07947); settings: at 1 µM
[4] = target: T2, Tyrosine-protein kinase ZAP-70 (Homo sapiens) (UniProt P43403); settings: at 0.1 µM
T2 sequence (whole entry): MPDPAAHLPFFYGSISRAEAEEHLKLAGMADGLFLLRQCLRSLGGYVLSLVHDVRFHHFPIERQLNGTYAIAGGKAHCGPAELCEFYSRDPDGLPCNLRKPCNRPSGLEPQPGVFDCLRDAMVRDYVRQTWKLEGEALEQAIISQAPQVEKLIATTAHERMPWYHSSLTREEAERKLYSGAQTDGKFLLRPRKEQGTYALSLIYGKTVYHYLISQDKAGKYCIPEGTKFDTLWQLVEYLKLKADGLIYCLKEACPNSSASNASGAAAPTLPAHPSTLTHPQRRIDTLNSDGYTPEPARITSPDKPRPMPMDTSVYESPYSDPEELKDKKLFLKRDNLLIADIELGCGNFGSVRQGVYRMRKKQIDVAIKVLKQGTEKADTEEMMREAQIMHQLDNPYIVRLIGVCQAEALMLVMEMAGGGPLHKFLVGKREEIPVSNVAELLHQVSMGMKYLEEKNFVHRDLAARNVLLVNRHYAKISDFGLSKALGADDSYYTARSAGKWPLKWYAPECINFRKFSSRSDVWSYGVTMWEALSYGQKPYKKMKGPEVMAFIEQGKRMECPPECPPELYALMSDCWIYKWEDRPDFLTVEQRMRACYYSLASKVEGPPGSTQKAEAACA

[5] = target: T2, Tyrosine-protein kinase ZAP-70 (Homo sapiens); settings: at 1 µM
[6] = target: Serine/threonine-protein kinase B-raf (Homo sapiens) (UniProt P15056); settings: at 0.1 µM
[7] = target: Serine/threonine-protein kinase B-raf (Homo sapiens) (UniProt P15056); settings: at 1 µM
[8] = test system: Serine/threonine-protein kinase B-raf (Homo sapiens), P15056 [V600E]; settings: at 0.1 µM
[9] = test system: Serine/threonine-protein kinase B-raf (Homo sapiens), P15056 [V600E]; settings: at 1 µM
[10] = target: RAF proto-oncogene serine/threonine-protein kinase (Homo sapiens) (UniProt P04049); settings: at 0.1 µM
[11] = target: RAF proto-oncogene serine/threonine-protein kinase (Homo sapiens) (UniProt P04049); settings: at 1 µM
[12] = target: T3, Interleukin-1 receptor-associated kinase 4 (Homo sapiens) (UniProt Q9NWZ3); settings: at 0.1 µM
T3 sequence (whole entry): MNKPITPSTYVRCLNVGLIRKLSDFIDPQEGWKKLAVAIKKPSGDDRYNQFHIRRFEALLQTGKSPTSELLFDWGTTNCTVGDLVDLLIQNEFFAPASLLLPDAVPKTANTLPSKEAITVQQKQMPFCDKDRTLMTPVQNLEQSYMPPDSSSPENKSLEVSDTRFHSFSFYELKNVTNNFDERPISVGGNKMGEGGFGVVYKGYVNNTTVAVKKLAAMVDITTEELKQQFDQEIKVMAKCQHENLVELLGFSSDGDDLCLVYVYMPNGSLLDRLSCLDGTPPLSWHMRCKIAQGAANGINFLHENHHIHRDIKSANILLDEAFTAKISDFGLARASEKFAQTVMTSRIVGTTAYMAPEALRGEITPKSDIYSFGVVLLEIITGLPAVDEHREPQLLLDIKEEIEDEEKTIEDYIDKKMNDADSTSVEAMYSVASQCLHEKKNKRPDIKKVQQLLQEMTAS

[13] = target: T3, Interleukin-1 receptor-associated kinase 4 (Homo sapiens); settings: at 1 µM
[14] = target: Leucine-rich repeat serine/threonine-protein kinase 2 (Homo sapiens) (UniProt Q5S007); settings: at 0.1 µM
[15] = target: Leucine-rich repeat serine/threonine-protein kinase 2 (Homo sapiens) (UniProt Q5S007); settings: at 1 µM
[16] = test system: Leucine-rich repeat serine/threonine-protein kinase 2 (Homo sapiens), Q5S007 [G2019S]; settings: at 0.1 µM
[17] = test system: Leucine-rich repeat serine/threonine-protein kinase 2 (Homo sapiens), Q5S007 [G2019S]; settings: at 1 µM

Chain of Tyrosine-protein kinase Yes (Homo sapiens) (P07947 2-543 limits assumed): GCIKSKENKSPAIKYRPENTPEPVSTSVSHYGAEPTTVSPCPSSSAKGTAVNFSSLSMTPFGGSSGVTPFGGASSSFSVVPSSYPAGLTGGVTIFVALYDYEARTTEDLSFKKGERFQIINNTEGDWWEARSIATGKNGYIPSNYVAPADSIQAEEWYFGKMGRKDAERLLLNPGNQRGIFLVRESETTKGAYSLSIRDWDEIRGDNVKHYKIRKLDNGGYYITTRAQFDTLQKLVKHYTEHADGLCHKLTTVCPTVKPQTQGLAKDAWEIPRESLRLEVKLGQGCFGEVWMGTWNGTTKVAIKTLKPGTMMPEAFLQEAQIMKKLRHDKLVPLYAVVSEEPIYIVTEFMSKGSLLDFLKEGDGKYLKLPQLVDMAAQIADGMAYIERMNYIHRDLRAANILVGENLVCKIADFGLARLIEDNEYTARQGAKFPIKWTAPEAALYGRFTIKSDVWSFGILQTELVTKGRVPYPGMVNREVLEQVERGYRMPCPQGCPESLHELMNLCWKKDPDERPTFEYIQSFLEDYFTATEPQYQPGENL
Chain of Leucine-rich repeat serine/threonine-protein kinase 2 (Homo sapiens), Q5S007 [G2019S] (Q5S007 whole entry G2019S): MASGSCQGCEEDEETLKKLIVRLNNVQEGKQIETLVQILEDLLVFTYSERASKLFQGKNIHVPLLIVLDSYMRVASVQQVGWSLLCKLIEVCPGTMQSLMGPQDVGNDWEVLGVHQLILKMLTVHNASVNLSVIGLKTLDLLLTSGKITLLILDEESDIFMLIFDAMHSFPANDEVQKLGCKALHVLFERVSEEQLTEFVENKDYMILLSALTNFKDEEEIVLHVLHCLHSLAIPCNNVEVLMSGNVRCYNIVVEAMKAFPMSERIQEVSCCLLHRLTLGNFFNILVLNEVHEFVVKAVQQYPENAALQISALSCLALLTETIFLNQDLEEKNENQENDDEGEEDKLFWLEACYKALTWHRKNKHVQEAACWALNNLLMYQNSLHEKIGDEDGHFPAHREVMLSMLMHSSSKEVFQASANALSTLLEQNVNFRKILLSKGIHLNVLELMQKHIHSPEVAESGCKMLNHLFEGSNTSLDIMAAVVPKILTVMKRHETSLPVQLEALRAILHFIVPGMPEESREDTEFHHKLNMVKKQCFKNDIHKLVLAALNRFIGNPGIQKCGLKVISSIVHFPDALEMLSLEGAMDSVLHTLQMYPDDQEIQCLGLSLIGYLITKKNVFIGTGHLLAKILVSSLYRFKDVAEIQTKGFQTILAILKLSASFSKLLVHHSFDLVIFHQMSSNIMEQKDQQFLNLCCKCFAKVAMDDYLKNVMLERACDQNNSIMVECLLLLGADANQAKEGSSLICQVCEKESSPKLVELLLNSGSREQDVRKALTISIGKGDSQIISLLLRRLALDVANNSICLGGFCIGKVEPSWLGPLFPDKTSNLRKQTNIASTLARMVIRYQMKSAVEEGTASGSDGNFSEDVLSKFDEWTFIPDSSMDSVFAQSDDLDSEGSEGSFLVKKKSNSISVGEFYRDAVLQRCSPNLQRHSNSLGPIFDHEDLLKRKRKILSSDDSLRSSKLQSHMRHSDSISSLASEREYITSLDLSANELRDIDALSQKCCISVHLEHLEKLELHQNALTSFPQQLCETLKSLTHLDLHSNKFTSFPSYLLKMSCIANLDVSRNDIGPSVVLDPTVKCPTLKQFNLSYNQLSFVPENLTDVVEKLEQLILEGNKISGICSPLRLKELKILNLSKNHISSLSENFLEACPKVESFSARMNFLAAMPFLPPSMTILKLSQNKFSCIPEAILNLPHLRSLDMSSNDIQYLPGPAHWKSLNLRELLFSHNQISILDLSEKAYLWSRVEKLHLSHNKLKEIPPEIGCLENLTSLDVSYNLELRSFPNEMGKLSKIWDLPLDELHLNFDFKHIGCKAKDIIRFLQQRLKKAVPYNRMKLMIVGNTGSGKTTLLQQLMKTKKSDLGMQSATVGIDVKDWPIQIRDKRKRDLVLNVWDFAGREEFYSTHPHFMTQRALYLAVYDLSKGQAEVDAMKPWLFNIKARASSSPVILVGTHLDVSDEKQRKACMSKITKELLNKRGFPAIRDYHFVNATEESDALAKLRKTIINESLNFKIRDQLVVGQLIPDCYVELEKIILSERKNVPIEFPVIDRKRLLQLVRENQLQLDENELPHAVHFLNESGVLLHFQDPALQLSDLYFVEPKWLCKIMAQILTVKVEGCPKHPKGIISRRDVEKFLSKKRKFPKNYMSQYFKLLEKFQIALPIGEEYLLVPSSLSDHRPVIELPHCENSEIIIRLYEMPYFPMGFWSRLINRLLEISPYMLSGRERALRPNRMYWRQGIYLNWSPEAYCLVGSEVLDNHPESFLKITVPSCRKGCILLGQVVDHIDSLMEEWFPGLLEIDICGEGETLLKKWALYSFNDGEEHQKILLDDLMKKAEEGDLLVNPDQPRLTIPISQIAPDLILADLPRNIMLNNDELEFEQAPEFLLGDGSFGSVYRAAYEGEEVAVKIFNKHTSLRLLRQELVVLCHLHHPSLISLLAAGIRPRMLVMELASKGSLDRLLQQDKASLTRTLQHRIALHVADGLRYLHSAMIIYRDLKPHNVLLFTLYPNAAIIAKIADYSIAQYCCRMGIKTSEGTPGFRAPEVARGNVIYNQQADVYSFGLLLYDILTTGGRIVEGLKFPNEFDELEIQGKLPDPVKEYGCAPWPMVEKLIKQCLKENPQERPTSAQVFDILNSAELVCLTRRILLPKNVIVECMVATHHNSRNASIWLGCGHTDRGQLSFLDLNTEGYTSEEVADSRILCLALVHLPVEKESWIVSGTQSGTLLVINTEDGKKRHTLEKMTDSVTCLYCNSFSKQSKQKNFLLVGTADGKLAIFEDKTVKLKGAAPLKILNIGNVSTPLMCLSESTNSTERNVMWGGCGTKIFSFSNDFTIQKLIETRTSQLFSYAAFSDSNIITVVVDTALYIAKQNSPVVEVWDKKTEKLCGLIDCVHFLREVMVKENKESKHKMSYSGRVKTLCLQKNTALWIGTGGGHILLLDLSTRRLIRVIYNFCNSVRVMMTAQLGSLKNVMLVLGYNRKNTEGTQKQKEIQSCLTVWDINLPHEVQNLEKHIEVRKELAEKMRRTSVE
Chain of Leucine-rich repeat serine/threonine-protein kinase 2 (Homo sapiens) (Q5S007 whole entry): as the sequence (Q5S007 whole entry G2019S) above, with S2019G counted along it
Chain of Serine/threonine-protein kinase B-raf (Homo sapiens) (P15056 whole entry): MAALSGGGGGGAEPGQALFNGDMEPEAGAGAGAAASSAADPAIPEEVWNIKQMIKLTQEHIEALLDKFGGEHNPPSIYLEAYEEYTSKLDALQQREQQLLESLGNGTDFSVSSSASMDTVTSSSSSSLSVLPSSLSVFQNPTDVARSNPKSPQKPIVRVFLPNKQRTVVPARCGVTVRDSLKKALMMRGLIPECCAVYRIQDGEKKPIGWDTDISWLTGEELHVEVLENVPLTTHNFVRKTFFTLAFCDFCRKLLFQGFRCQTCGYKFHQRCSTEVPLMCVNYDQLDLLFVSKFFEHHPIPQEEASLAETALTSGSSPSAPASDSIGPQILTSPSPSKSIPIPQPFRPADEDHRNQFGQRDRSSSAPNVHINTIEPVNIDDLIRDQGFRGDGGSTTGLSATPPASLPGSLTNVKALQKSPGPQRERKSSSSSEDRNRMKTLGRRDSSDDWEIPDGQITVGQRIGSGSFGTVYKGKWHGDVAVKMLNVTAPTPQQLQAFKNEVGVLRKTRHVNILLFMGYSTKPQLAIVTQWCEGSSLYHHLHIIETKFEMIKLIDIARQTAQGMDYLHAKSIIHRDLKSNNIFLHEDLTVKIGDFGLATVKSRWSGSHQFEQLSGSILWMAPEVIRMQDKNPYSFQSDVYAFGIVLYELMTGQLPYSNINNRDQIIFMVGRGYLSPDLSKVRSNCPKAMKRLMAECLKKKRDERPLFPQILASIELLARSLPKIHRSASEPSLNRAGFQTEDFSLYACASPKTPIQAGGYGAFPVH
Chain of RAF proto-oncogene serine/threonine-protein kinase (Homo sapiens) (P04049 whole entry): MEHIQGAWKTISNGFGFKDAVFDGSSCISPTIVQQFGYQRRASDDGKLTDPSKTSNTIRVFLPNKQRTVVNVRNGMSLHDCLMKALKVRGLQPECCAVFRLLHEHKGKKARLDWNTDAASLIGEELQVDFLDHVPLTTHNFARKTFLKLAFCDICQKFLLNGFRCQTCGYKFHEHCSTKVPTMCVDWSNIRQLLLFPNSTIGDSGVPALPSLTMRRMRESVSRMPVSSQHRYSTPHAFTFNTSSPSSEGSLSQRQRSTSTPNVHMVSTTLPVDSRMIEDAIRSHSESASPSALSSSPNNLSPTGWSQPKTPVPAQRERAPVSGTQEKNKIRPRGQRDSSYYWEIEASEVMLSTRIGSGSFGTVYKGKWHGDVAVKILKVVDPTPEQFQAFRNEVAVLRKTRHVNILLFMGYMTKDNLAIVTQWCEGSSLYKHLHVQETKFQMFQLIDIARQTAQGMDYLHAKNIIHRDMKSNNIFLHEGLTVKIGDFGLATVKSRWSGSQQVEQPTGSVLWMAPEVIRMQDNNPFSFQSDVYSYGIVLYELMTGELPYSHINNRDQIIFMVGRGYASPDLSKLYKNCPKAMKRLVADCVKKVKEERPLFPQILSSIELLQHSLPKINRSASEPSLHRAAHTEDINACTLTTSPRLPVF
Chain of Serine/threonine-protein kinase B-raf (Homo sapiens), P15056 [V600E] (P15056 whole entry V600E): as the sequence (P15056 whole entry) above, with V600E counted along it

SMILES	inhibition [1] [%]	inhibition [2] [%]	inhibition [3] [%]	inhibition [4] [%]	inhibition [5] [%]	inhibition [6] [%]	inhibition [7] [%]	inhibition [8] [%]	inhibition [9] [%]	inhibition [10] [%]	inhibition [11] [%]	inhibition [12] [%]	inhibition [13] [%]	inhibition [14] [%]	inhibition [15] [%]	inhibition [16] [%]	inhibition [17] [%]
NS(=O)(=O)c1ccc(Nc2cc(-c3cccc(O)c3)n[nH]2)cc1	9.19	2.39	5.84	4.04	6.29	7.97	8.05	6.98	6.29	1.44	-1.78	0.88	2.85	6.39	12.4	6.39	17.1
COC(=O)Nc1nc2cc(Oc3ccc(NC(=O)Nc4cccc(Br)c4)cc3)ccc2[nH]1	15.3	4.4	6.98	5.03	3.22	13	20.6	11.3	20.8	-5.74	44.2	1.75	1.23	8.94	13.4	4.67	10.5
COc1ccc(-c2nn3ncccc3c2-c2ccnc(Nc3cccc(C(F)(F)F)c3)n2)cc1	4.06	26.3	79.8	-0.73	1.1	4.3	6.08	4.63	4.39	-2.4	-0.7	2.1	1.92	2.5	2.68	2.73	-0.13
CN(C)C(=O)O[C@@H]1CN[C@@H](C#Cc2cc3ncnc(Nc4ccc(OCc5cccc(F)c5)c(Cl)c4)c3s2)C1	-0.16	3.49	5.24	0.96	2.42	0.07	3.2	0.85	3.23	-2.83	–	2.83	0.5	0.07	0.34	1.22	4.14
Cc1nc(-c2ccccc2)n2nc(NCCCN3CCOCC3)ncc12	2.63	0.53	6.58	0.35	0.63	3.54	7.13	4.13	4.57	8.88	3.81	1.72	1.58	0.1	5.23	2.23	6.32
O=C1Nc2ccc(-c3cccnc3)cc2C1=Cc1cc(Br)c(O)c(Br)c1	9.95	2.64	5.79	–	-8.3	8.77	18.3	8.84	18.1	-2.68	21.8	-1.88	4.22	23.2	22.3	47.2	61.3
NS(=O)(=O)c1ccc(N/N=C2\C(=O)Nc3ccc(Cl)cc32)cc1	5.46	1.72	3.69	1.01	3.02	4.45	4.35	5.27	4.36	-0.52	-2.46	1.38	1.48	3.85	14.7	10.2	49.5
CCS(=O)(=O)c1ccc(OC)c(Nc2nccc(N(C)c3ccc4c(C)n[nH]c4c3)n2)c1	7.2	29.3	73.9	0.81	2.48	6.4	8.1	5.33	5.98	1.8	3.08	1.47	1.99	5.36	22.5	8.48	27.3
Cc1cc(-c2ccccn2)cc(C)c1/C=C/c1cncc(-c2nn[nH]n2)c1	0.93	1.13	11.4	3.62	-2.29	5.62	12.4	4.7	5.23	1.48	0.84	1.97	2.42	1.5	10.7	3.32	8.55
Cc1ccc2c(-c3ccnc(Nc4ccc5c(c4)OCCO5)n3)c(-c3ccc(C(F)(F)F)cc3)nn2n1	2.41	6.79	46.8	-2.2	1.38	0.83	1.14	0.62	1.44	4.51	1.48	-0.63	-0.5	2.01	2.22	2.87	3.58
[O-][S+]1CCN(Cc2ccc(-c3ccc4ncnc(Nc5ccc(OCc6ccccc6)c(Cl)c5)c4c3)o2)CC1	2.86	6.47	39.1	-3.44	1.8	3.08	3.86	2.34	3.29	-1.87	-0.7	0.32	0.82	1.07	2.89	4.21	4.96
CN(C)c1cc2c(Nc3ccc4c(cnn4Cc4ccccc4)c3)ncnc2cn1	7.51	13.5	49.8	2.63	5.85	3.72	3.71	4.74	4.34	1.64	7.17	3.11	1.57	3.31	9.07	3.44	8.03
Cc1ccc(C(=O)NC2CC2)cc1-c1ccc2[nH]ncc2c1	-0.85	-1.92	-0.56	-3.94	-1.58	-6.03	-6.48	-3.87	-3.07	-2.17	-2.56	-1.84	-0.57	-0.67	2.87	1.11	4.33
COc1cc2ncn(-c3cc(OCc4ccccc4S(C)(=O)=O)c(C#N)s3)c2cc1OC	20.1	8.67	39.2	–	4	5.38	8.14	4.97	6.91	5.23	2.83	-0.58	10.8	25.5	83.7	60.4	61.8
CN1CCN(C(=O)c2ccc(NC(=O)Nc3ccc(N(C)c4ccnc(Nc5ccc(CS(C)(=O)=O)cc5)n4)cc3)cc2)CC1	21.9	2.29	16.2	2.02	5.2	2.69	14.5	3.84	11.8	2.58	-0.88	0.32	0.52	13.7	21.2	15.2	50.9
